Data as given in PubChem BioAssay (NCI).
This is part of a sample that, as a whole, favours compounds with a hit. Of some 79,000 tested, about 15% had one in any assay. Values without a mark were called inactive. Calls of active or inactive are those of the source. No stated cut-off is given here; in the data, active means growth inhibition above about 70%; inactive means the rest. Where a SMILES comes first, the peptide text is derived from it. [ ]: non-standard residue; d: D form. The star is where a group is joined. ξ: configuration not given here. Cbz = O=C(OCc1ccccc1)*; ξK = NCCCCC(N)C(=O)O

Assays:
[1] = NCI Yeast Anticancer Drug Screen. Data for the rad50 strain (AID 155);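 further: 0% = growth of vehicle-only cultures of the same strain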; settings: S. cerevisiae rad50 strain growth inhibition; at 50.0 µM; active compounds read high
Procedure, shortened: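 Growth of the mutant yeast was measured after compound exposure and referenced to vehicle-treated cultures.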

[2] = NCI Yeast Anticancer Drug Screen. Data for the mec2-1 strain (AID 157); settings: S. cerevisiae mec2-1 strain, at 50.0 µM, active compounds read high
Procedure, shortened: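 Yeast mec2-1 mutant treated with compound. Readout: growth inhibition vs vehicle controls.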

[3] = NCI Yeast Anticancer Drug Screen. Data for the sgs1 mgt1 strain (AID 161);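 further: 0% = growth of cultures given vehicle only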; settings: S. cerevisiae sgs1 mgt1 strain, at 50.0 µM, active compounds read high
Procedure, shortened: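 Test agents were incubated with a DNA-repair-mutant yeast strain. Growth was then read and compared against vehicle-treated controls.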

[4] = NCI Yeast Anticancer Drug Screen. Data for the cln2 rad14 strain (AID 165);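 further: 0% = growth equal to vehicle treated cultures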; settings: S. cerevisiae cln2 rad14 strain, at 50.0 µM, active compounds read high
Procedure, shortened: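 cln2 rad14 yeast strain; compound exposure; growth inhibition read vs vehicle controls.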

[5] = NCI Yeast Anticancer Drug Screen. Data for the bub3 strain (AID 167); settings: S. cerevisiae bub3 mutant strain, at 50.0 µM, active compounds read high
Procedure, shortened: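 Whole-cell yeast assay. The mutant strain was incubated with compounds, and growth inhibition was determined by comparison with vehicle-treated cells.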

[6] = NCI Yeast Anticancer Drug Screen. Data for the mlh1 rad18 strain (AID 175); settings: S. cerevisiae mlh1 rad18 strain growth inhibition; at 50.0 µM; active compounds read high
Procedure, shortened: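 Yeast w/ defined DNA-repair lesions; compound exposure; growth vs vehicle controls → % inhibition.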

Row | Structure (SMILES) | growth inhibition [1] | growth inhibition [2] | growth inhibition [3] | growth inhibition [4] | growth inhibition [5] | growth inhibition [6]
1 | CC(=O)Nc1ccc2c(=O)cc[nH]c2n1 | 13.7% | 2.9% | 2.4% | 1.9% | -2.95% | 31.2%
2 | CCc1ccc2c(c1)CCC(=O)O2 | 0.5% | -15.2% | -4.8% | -23.7% | -13.9% | -7.65%
3 | Cc1ccc(S(=O)(=O)c2ccc(C)cc2[N+](=O)[O-])cc1 | 21.8% | -7.5% | 18.5% | -4.95% | 45.7% | -9.75%
4 | CC1=C(O)C(=O)C2C(=O)C1C1Cc3ccccc3C21 (stereo not given) | -21.1% | -2.05% | -24.6% | -3.2% | -2.1% | -17.6%
5 | CCC(=C(c1ccc(OCc2ccccc2)cc1)c1ccc(OCc2ccccc2)cc1)c1ccc(OC)cc1 | 14.7% | -24.2% | 9.45% | -0.3% | -20.8% | -14.3%
6 | c1ccc2c(c1)nc1n2C2CCC(C2)N1 (stereo not given) | 4% | 10% | 18.8% | 21.9% | 6.15% | 15.7%
7 | NCCCCC(NC(=O)OCc1ccccc1)C(=O)NCC(N)=O (stereo not given) (Cbz-[ξK]-Gly-NH2) | 10.1% | 8.5% | 5% | 4.05% | 16.1% | -30.2%
8 | CCOc1c/c(=N\N=C(/C)c2ccc(Cl)cc2)n(C)c(=O)n1C | -13.8% | -8.5% | -10.5% | -35.2% | -6.85% | -12.7%
9 | CCC1NC(=O)C(NC(=O)c2ncccc2O)C(C)OC(=O)C(c2ccccc2)NC(=O)C2CC(=O)CCN2C(=O)C(Cc2ccccc2)N(C)C(=O)C2CCCN2C1=O (stereo not given) | -6.9% | -32.6% | -29.1% | -17.4% | -6.45% | 0.3%
10 | CC1(c2cccc[n+]2Cc2ccc(Cl)c(Cl)c2)OCCO1 | 6.7% | 1.65% | 0.2% | -18.3% | -2.2% | 14.2%
11 | CCn1c(C)[n+](CCCOS(=O)(=O)[O-])c2ccccc21 | 2.6% | -19.1% | -14.4% | 4.1% | 4.6% | -6.05%
12 | Cn1nc(Br)c(=O)n(C)c1=O | -17.9% | -11.1% | -14.8% | -3.15% | 1.7% | -10.4%
13 | CCCC(NC(C)=O)C(=O)O (stereo not given) | 8.6% | 2.75% | 2.8% | -21.1% | 1.15% | 8%
14 | O=C1C=C(Nc2ccccc2C(=O)CC(=O)C(=O)Nc2ccc(Cl)c(Cl)c2)c2ccccc2C1=O | -14.1% | 5.7% | 3.2% | -30.9% | -24.2% | -7.15%
15 | O=C(Cn1c2c(c3ccccc31)CCCC2)N1CCCC1 | -11.8% | -39.9% | 0.05% | 2.75% | 7.05% | -23.7%
16 | O=C(Nc1nc(C23CC4CC(CC(C4)C2)C3)cs1)c1c(O)c2ccccc2[nH]c1=O | -29.2% | -23.9% | -8.75% | 8.95% | -6.45% | -22.5%
17 | CN(/N=C\c1ccc2ccccc2c1)C1=NCCCCN1 | -2.05% | -5.45% | -27.6% | -37% | -0.1% | 1.6%
18 | CC1(CO)CSC(Nc2ccc(Cl)c(Cl)c2)=N1 (stereo not given) | 19.1% | -12.9% | 37.8% | 32.5% | 20.1% | 19.1%
19 | CCOC(=O)CC1(O)C(=O)N(Cc2ccccc2)c2ccccc21 (stereo not given) | 15.6% | -0.15% | 7.55% | 0.4% | 19.8% | -15.1%
20 | COC(=O)c1ccccc1C#CC#Cc1ccccc1C(=O)OC | -5.25% | -32.1% | 4.6% | 8.85% | -2.4% | -3.5%
21 | O=C(Cc1ccccc1)N(c1ccccc1)c1ccccc1 | 23.5% | -9.25% | 13% | 14.7% | 49.9% | 5.9%
22 | CCCCSc1nc2c([nH]1)c(=O)n(C)c(=O)n2C | -0.75% | 2.8% | 4.3% | -34.5% | 22.9% | 1.5%
23 | COC(=O)c1ccc(OCc2ccc3nc(OC)c(OC)nc3c2)cc1 | -32.1% | -30.4% | -50.1% | 7.35% | -28.9% | -37%

Row | Structure (SMILES) | growth inhibition [1] | growth inhibition [2] | growth inhibition [3] | growth inhibition [4] | growth inhibition [5] | growth inhibition [6]
24 | NS(=O)(=O)c1ccc(Nc2c3ccccc3nc3cc(Cl)ccc23)cc1 | 25.6% | -17.8% | 6.9% | 3.3% | -8.5% | -13.3%
25 | C=C(CC(=O)OC)C(=O)OC | 12.3% | -2.9% | 8.45% | 7.8% | 4.15% | 9.45%
26 | C=CCCCCCCCCC(=O)NCCCN1CCOCC1 | 77.5% (active) | 76.1% (active) | 93.5% (active) | 83.6% (active) | 85% (active) | 94.7% (active)
27 | c1ccc(/N=C2\c3ccccc3CN2c2ccccn2)nc1 | -21.9% | 3.75% | -7.6% | -3.75% | 9% | -1.35%
28 | N#Cc1c(-c2ccco2)cc(-c2ccccc2)[nH]c1=O | 31.8% | 8.1% | 18.1% | 33.3% | 9.7% | 25.6%
29 | CCC1(N=[N+]=[N-])C(=O)c2ccccc2N(c2ccccc2)C1=O (stereo not given) | -13.3% | -13% | -18.9% | 2.75% | -0.95% | -19.4%
30 | N#Cc1ccc(NN=NCCCCCCl)cc1 | 22.7% | -3.2% | 1.25% | 8.5% | 15.8% | 1.55%
31 | O=C(N=C1[Se]C(=Nc2ccccc2)C(=Nc2ccccc2)N1c1ccc(Cl)cc1)c1ccccc1 | -13.8% | -10.4% | -27.1% | -22.9% | -9.25% | -21.4%
32 | CN(C)c1ccc(/C=C(/C(=O)O)c2csc(-c3nc(/C(=C\c4ccc(N(C)C)cc4)C(=O)O)cs3)n2)cc1 | 34.8% | 9.45% | 10.2% | -19.8% | 13.2% | 25.4%
33 | OCCc1c[nH]c2ccccc12 | -18.7% | -16.2% | 10.5% | -17.3% | -1.85% | 11.8%
34 | Cc1nc([N+](=O)[O-])cn1/C=C/Cn1cc([N+](=O)[O-])nc1C | -3.25% | -18.9% | 5% | 6.65% | -25.7% | 4.8%
35 | N#CC(C#N)CN(C1=NCCO1)c1cccc2c1CCCC2 | -16.6% | 8.4% | -3.6% | -24.6% | -12.4% | 14.3%
36 | COc1cc(C#N)cc(OC)c1 | -17.4% | -16.4% | -26.9% | 3.6% | -12.1% | -5.5%
37 | C=C(C)C(=O)Nc1ccc2nn(-c3ccccc3O)nc2c1 | -24.9% | -25.4% | 1.75% | 8.15% | -14.2% | 5.3%
38 | O=C(O)C1CCC(=O)N1Cc1ccccc1 (stereo not given) | 1.35% | -5.5% | -7.75% | -18% | -7.05% | -8.35%
39 | Nc1ccc(S(=O)(=O)OCCOc2ccccc2)cc1 | -2.85% | 7.6% | 2.6% | -4.2% | 18.7% | -7.3%
40 | O=C1/C(=C/c2ccccc2)CC/C1=C\c1ccccc1 | 5.35% | 17.6% | 31.8% | 20.2% | 19.8% | 3.85%
41 | NNC(=O)N/N=C/c1cccc(O)c1 | -11.7% | -2.35% | -21.4% | -12.1% | 1.1% | -19.4%
42 | Cc1ccc([N+](=O)[O-])c2c(NCCCN(C)C)ccnc12 | 42.2% | 16.1% | 20% | 4.7% | 13.2% | 49.2%
43 | COc1ccc(C(=O)/C=C/c2ccc(OCCSCCCCCCCCCCSCCOc3ccc(/C=C/C(=O)c4ccc(OC)cc4)cc3)cc2)cc1 | -35% | -30.1% | -16.6% | 3.75% | -20.2% | -40.3%
44 | CCOC(=O)c1ncn2c1[nH]c(=S)c1ccccc12 | -14.8% | -19.1% | -11.2% | -0.95% | -17.9% | -2.05%
45 | CC1(C)N=C(N)N=C(N)N1c1ccc(CN)cc1 | 19.8% | 7% | -18.4% | -6.8% | -2.3% | 19.3%
